Test results published in PubChem BioAssay (EPA / NIEHS).
Results filed as inconclusive are left out. The source made the active and inactive calls. The calls were made as follows, unless noted: active = hit-call score of the fitted dose curve at least 0.9, where 1 is the maximum; inactive = score below 0.9.

Tests used:
[1] = CCTE_Shafer_MEA_acute_firing_rate_mean: CCTE's Neural Acute Assay for Mean Firing Rate, Shafer Lab (AID 2284009);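 also: analyzed for loss of signal so actives lower firing rate relative to DMSO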
Procedure, shortened: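 Spontaneous spiking of primary rat cortical networks, DIV 13/15, 37 C. Compound 0.03-40 uM, n ≥3 wells; 40 min baseline vs 40 min treated. Endpoint fitted in loss-of-signal direction against DMSO.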

[2] = CCTE_Shafer_MEA_acute_burst_number: CCTE's Neural Acute Assay for Single-Electrode Bursts, Shafer Lab (AID 2284013)
Procedure, shortened: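 Burst totals were derived with adaptive spike detection (8x rms threshold) on filtered signals from rat cortical cultures; change relative to pre-treatment baseline after 40-min compound exposure (0.03-40 uM) was fitted in the negative direction against DMSO.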

[3] = CCTE_Shafer_MEA_acute_burst_duration_mean: CCTE's Neural Acute Assay for Mean Burst Duration, Shafer Lab (AID 2284014);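 also: hits are decreases in mean burst duration relative to DMSO controls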
Procedure, shortened: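 Acute exposure of mature rat cortical networks (DIV 13 or 15) grown on microelectrode arrays to 0.03-40 uM compound. Mean burst duration compared with the 40-min pre-dose baseline over a 40-min post-dose recording at 37 C.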

[4] = CCTE_Shafer_MEA_acute_per_burst_spike_number_mean: CCTE's Neural Acute Assay for Average Number of Spikes Per Burst, Shafer Lab (AID 2284015);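 also: hits are decreases in mean spikes per burst versus baseline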
Procedure, shortened: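 Read-out: percent change in mean spikes per burst, each well's post-exposure 40-min recording versus its own 40-min baseline. Rat cortical cultures, DIV 13 or 15, compounds 0.03-40 uM; DMSO is negative control, loss-of-signal fitting.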

[5] = CCTE_Shafer_MEA_acute_interburst_interval_mean: CCTE's Neural Acute Assay for Mean Interburst Interval, Shafer Lab (AID 2284016);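 also: percent change of mean interburst interval versus each well's own pre-dose baseline; curves fitted for decrease in interburst interval relative to DMSO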
Procedure, shortened: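 Rat cortical cultures, DIV 13/15; 20 min equilibration, 40 min baseline, compound 0.03-40 uM, 40 min re-recording, 37 C. Spikes detected at 8x rms noise (300-5000 Hz band-pass). Endpoint: % change in interburst interval, fitted in loss direction vs DMSO.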

[6] = CCTE_Shafer_MEA_acute_burst_percentage_mean: CCTE's Neural Acute Assay for Percentage of Spikes in a Burst, Shafer Lab (AID 2284017);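 also: curve fitted for loss of signal so potency reflects decreased burst percentage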
Procedure, shortened: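 Rat cortical cultures, DIV 13/15, 37 C. Spikes detected at 8x rms noise (300-5000 Hz band-pass). Burst spikes/total spikes averaged across electrodes per well; % change post- vs pre-treatment (40 min each), loss-of-signal fit vs DMSO.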

[7] = CCTE_Shafer_MEA_acute_burst_percentage_std: CCTE's Neural Acute Assay for Standard Deviation of Burst Percentage, Shafer Lab (AID 2284018);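 also: fitted in the negative direction so actives lower burst percentage SD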
Procedure, shortened: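 Primary rat cortical neurons on 16-electrode MEA wells were recorded 40 min at baseline (DIV 13 or 15), then 40 min after compound (0.03-40 uM), at 37 C. Well value is SD across electrodes of spikes-in-bursts/total spikes; endpoint is percent change, DMSO-referenced.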

[8] = CCTE_Shafer_MEA_acute_per_network_burst_electrodes_number_mean: CCTE's Neural Acute Assay for Mean Number of Electrodes in a Network Burst, Shafer Lab (AID 2284021);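 also: curves fitted for decreases only so hits reduce electrodes per burst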
Procedure, shortened: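 Primary rat cortical networks, mwMEA, 37 C. 20 min stabilization, 40 min baseline, compound 0.03-40 uM, 40 min re-record. Wells need >=10 active electrodes; percent change per well, negative fitting direction.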

[9] = CCTE_Shafer_MEA_acute_network_burst_percentage: CCTE's Neural Acute Assay for Percentage of Network Bursts, Shafer Lab (AID 2284022);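 also: curves fitted for loss so actives lower network burst percentage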
Procedure, shortened: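 Readout is the fraction of spikes falling in network bursts, expressed as per-well percent change from a 40-min pre-exposure baseline. Primary rat cortical neurons on MEA were exposed to 0.03-40 uM compound on DIV 13 or 15 and recorded for 40 min at 37 C.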

[10] = CCTE_Shafer_MEA_acute_cross_correlation_area: CCTE's Neural Acute Assay for Area of Cross Correlation, Shafer Lab (AID 2284024);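 also: area under pooled inter-electrode spike cross-correlation near zero lag as percent change from own baseline; curves fitted for loss of cross-correlation area so actives lower synchrony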
Procedure, shortened: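 Plates equilibrated 20 min at 37 C, then 40 min baseline was recorded, compound was added (0.03-40 uM), and a further 40 min was recorded. Wells needed ≥10 active electrodes (≥5 spikes/min) on exposure day.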

[11] = CCTE_Shafer_MEA_acute_synchrony_index: CCTE's Neural Acute Assay for Synchrony, Shafer Lab (AID 2284027);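 also: network synchrony index of spontaneous spiking in primary rat cortical neurons on MEAs; fitted for loss of signal so actives lower synchrony relative to DMSO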
Procedure, shortened: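 The synchrony index is taken as percent change per well between a 40 min baseline and a 40 min recording with compound (0.03–40 uM), at 37C. Rat cortical cultures on multiwell MEAs at DIV 13 or 15, spike threshold 8× rms noise.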

[12] = CCTE_Shafer_MEA_acute_AB: CCTE's Alamar Blue Assay for Cytotoxicity in the Neural Acute Assay, Shafer Lab (AID 2284069; active = hit-call score of the fitted dose curve at least 0.9, where 1 is the maximum;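 also: active compounds lower the viability signal compared with DMSO wells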)
Procedure, shortened: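 Metabolic activity in chemically exposed rat cortical neurons (MEA cultures, day 13/15 post-plating) measured via CellTiter Blue resazurin reduction, 544/590 nm fluorescence; fitted relative to DMSO, with signal loss indicating reduced viability.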

[13] = CCTE_Shafer_MEA_acute_LDH: CCTE's Lactate Dehydrogenase Assay for Cytotoxicity in the Neural Acute Assay, Shafer Lab (AID 2284086; active = hit-call score of the fitted dose curve at least 0.9, where 1 is the maximum;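 also: active means LDH release rises above DMSO vehicle level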)
Procedure, shortened: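 LDH released during 40 min compound exposure of primary rat cortical cultures, quantified by absorbance at 490 nm in collected medium. Fitting direction positive versus DMSO vehicle.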

[14] = read-out: Monokine induced gamma interferon (MIG), CXCL9 (gene 4283); experiment: BSK_KF3CT_MIG: BioMAP Diversity Plus: KF3CT Assay for Monokine induced gamma interferon (MIG) Biomarker Activity (AID 2284248); details: primary human keratinocytes with fibroblasts
Procedure, shortened: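 KF3CT system: keratinocyte/fibroblast co-culture, 24 h post-dose, MIG by ELISA; activity vs DMSO, positive fitting direction.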

[15] = read-out: Collagen I, COL1A1 (gene 1277); experiment: BSK_hDFCGF_CollagenI: BioMAP Diversity Plus: hDFCGF Assay for Collagen I Biomarker Activity (AID 2284250); details: primary human foreskin fibroblasts
Procedure, shortened: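 Collagen I quantified by ELISA 24 h after chemical dosing of human dermal fibroblast primary cells, with parallel SRB staining (0.1%, TCA-fixed, 560 nm) for overt cytotoxicity.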

[16] = read-out: Interferon-inducible T-cell alpha chemoattractant (ITAC), CXCL11 (gene 6373); experiment: BSK_hDFCGF_ITAC: BioMAP Diversity Plus: hDFCGF Assay for Interferon-inducible T-cell alpha chemoattractant (ITAC) Biomarker Activity (AID 2284251); details: primary human foreskin fibroblasts
Procedure, shortened: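 Chemical dosing of primary human foreskin fibroblast cultures preceded ELISA measurement of I-TAC at 24 h. Response was analysed in the positive direction using DMSO as baseline, while parallel SRB staining measured cytotoxicity.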

[17] = read-out: Plasminogen activator inhibitor-1 (PAI1), SERPINE1 (gene 5054); experiment: BSK_KF3CT_PAI1: BioMAP Diversity Plus: KF3CT Assay for Plasminogen activator inhibitor-1 (PAI1) Biomarker Activity (AID 2284252); details: primary human keratinocytes with fibroblasts
Procedure, shortened: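 PAI-1 levels quantified by ELISA after 24 h compound exposure of primary human skin keratinocytes co-cultured with fibroblasts. Activity is the gain relative to DMSO; cytotoxicity tracked in parallel cultures via SRB staining.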

[18] = read-out: Interleukin-8 (IL8), CXCL8 (gene 3576); experiment: BSK_KF3CT_IL8: BioMAP Diversity Plus: KF3CT Assay for Interleukin-8 (IL8) Biomarker Activity (AID 2284254); details: primary human keratinocytes with fibroblasts
Procedure, shortened: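 Chemicals were added to co-cultured human keratinocytes and foreskin fibroblasts, incubated 24 h, then IL-8 was quantified by ELISA. Cytotoxicity was tracked by sulforhodamine B total-protein staining in parallel cultures.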

[19] = read-out: Intercellular Adhesion Molecule 1 (ICAM1), ICAM1 (gene 3383); experiment: BSK_BE3C_ICAM1: BioMAP Diversity Plus: BE3C Assay for Intercellular Adhesion Molecule 1 (ICAM1) Biomarker Activity (AID 2284278); details: primary human bronchial epithelial cells;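 also: cell-surface ICAM-1 protein level quantified by ELISA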
Procedure, shortened: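 ICAM-1 quantified by ELISA and fitted against DMSO baseline, 24 h post-dosing in BE3C cultures of primary human lung bronchial epithelial cells. Cytotoxicity checked in parallel cultures by total protein SRB staining.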

[20] = read-out: Interferon-inducible T-cell alpha chemoattractant (ITAC), CXCL11 (gene 6373); experiment: BSK_BE3C_ITAC: BioMAP Diversity Plus: BE3C Assay for Interferon-inducible T-cell alpha chemoattractant (ITAC) Biomarker Activity (AID 2284279); details: primary human bronchial epithelial cells
Procedure, shortened: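 BE3C cells (human primary bronchial epithelium), 24 h compound exposure, I-TAC by ELISA, DMSO = negative control/baseline, positive fitting direction.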

[21] = read-out: Interleukin-8 (IL8), CXCL8 (gene 3576); experiment: BSK_BE3C_IL8: BioMAP Diversity Plus: BE3C Assay for Interleukin-8 (IL8) Biomarker Activity (AID 2284280); details: primary human bronchial epithelial cells
Procedure, shortened: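 Measured at 24 h after treatment, IL-8 from human primary bronchial epithelial cells is determined by ELISA, and the response is modelled as increasing relative to DMSO negative control.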

[22] = read-out: Epidermal growth factor receptor (EGFR), EGFR (gene 1956); experiment: BSK_BE3C_EGFR: BioMAP Diversity Plus: BE3C Assay for Epidermal growth factor receptor (EGFR) Biomarker Activity (AID 2284281); details: primary human bronchial epithelial cells
Procedure, shortened: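 Measured 24 h after dosing in primary human bronchial epithelial cultures, EGFR was read by ELISA; gain of signal over DMSO control defined activity.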

KRT18 (gene 3875) = experiment: BSK_BE3C_Keratin818: BioMAP Diversity Plus: BE3C Assay for Keratin 818 Biomarker Activity (AID 2284282); details: primary human bronchial epithelial cells
Procedure, shortened: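 ELISA readout of Keratin 8/18 in human primary bronchial epithelial cultures after 24 h chemical exposure, DMSO baseline. Parallel SRB staining (0.1%, TCA-fixed, 560 nm) served as cytotoxicity check.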

[23] = read-out: Matrix Metallopeptidase 9 (MMP9), MMP9 (gene 4318); experiment: BSK_BE3C_MMP9: BioMAP Diversity Plus: BE3C Assay for Matrix Metallopeptidase 9 (MMP9) Biomarker Activity (AID 2284283); details: primary human bronchial epithelial cells
Procedure, shortened: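 BE3C, human bronchial epithelial primary cells; 24 h post-dose; MMP-9 by ELISA; positive fit vs DMSO; SRB (0.1%, TCA-fixed, 560 nm) parallel cytotox.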

[24] = read-out: Plasminogen activator inhibitor-1 (PAI1), SERPINE1 (gene 5054); experiment: BSK_CASM3C_PAI1: BioMAP Diversity Plus: CASM3C Assay for Plasminogen activator inhibitor-1 (PAI1) Biomarker Activity (AID 2284284); details: primary human coronary artery smooth muscle cells;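 also: PAI-1 protein level measured by ELISA 24 h after dosing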
[25] = read-out: Monocyte Chemoattractant Protein-1 (MCP1), CCL2 (gene 6347); experiment: BSK_hDFCGF_MCP1: BioMAP Diversity Plus: hDFCGF Assay for Monocyte Chemoattractant Protein-1 (MCP1) Biomarker Activity (AID 2284285); details: primary human foreskin fibroblasts
Procedure, shortened: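 MCP-1 ELISA readout was taken 24 hours after dosing primary human dermal fibroblasts in the hDFCGF system, with DMSO as baseline. Parallel sulforhodamine B staining of total protein tracked overt cytotoxicity.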

[26] = read-out: Intercellular Adhesion Molecule 1 (ICAM1), ICAM1 (gene 3383); experiment: BSK_hDFCGF_ICAM1: BioMAP Diversity Plus: hDFCGF Assay for Intercellular Adhesion Molecule 1 (ICAM1) Biomarker Activity (AID 2284287); details: primary human foreskin fibroblasts
Procedure, shortened: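 ICAM-1 ELISA readout 24 h after dosing, DMSO as baseline, in human dermal foreskin fibroblast cultures. Cytotoxicity checked in parallel wells by SRB staining (0.1% SRB, 10% TCA fixation, 560 nm).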

[27] = read-out: TIMP metallopeptidase inhibitor 2 (TIMP2), TIMP2 (gene 7077); experiment: BSK_hDFCGF_TIMP2: BioMAP Diversity Plus: hDFCGF Assay for TIMP metallopeptidase inhibitor 2 (TIMP2) Biomarker Activity (AID 2284289); details: primary human foreskin fibroblasts
Procedure, shortened: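 Primary human foreskin fibroblasts in the hDFCGF system, dosed for 24 h; TIMP-2 level measured by ELISA, fitted in the positive direction against DMSO; cytotoxicity checked in parallel by sulforhodamine B total protein staining.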

[28] = read-out: Thrombomodulin, THBD (gene 7056); experiment: BSK_LPS_Thrombomodulin: BioMAP Diversity Plus: LPS Assay for Thrombomodulin Biomarker Activity (AID 2284296); details: primary human HUVEC with PBMC
Procedure, shortened: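 Thrombomodulin on the surface of LPS-activated endothelial/PBMC co-cultures was quantified by ELISA at 24 hours post-dosing, with DMSO as baseline. Parallel SRB total-protein staining flagged overt cytotoxicity.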

CD69, CD69 (gene 969) = experiment: BSK_LPS_CD69: BioMAP Diversity Plus: LPS Assay for CD69 Biomarker Activity (AID 2284303); details: primary human HUVEC with PBMC
Procedure, shortened: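 CD69 surface levels were read by ELISA after 24 h chemical treatment of an LPS-stimulated HUVEC plus PBMC co-culture; positive-direction fit against DMSO vehicle.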

Measured: AC50

CCCC[N+](CCCC)(CCCC)CCCC
active: [1] 0.00301 µM | [2] 0.00152 µM | [3] 9.59 µM | [4] 5.44 µM | [5] 9.27 µM | [6] 9.71 µM | [7] 23.2 µM | [9] 6.81 µM | [10] 0.00953 µM | [11] 9.18 µM
inactive: all other assays above
